PubChem BioAssay AID488975 (Johns Hopkins Ion Channel Center, 2010)
Among all 310,000 compounds or so, about 2,600 (0.84%) were called active.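 Rule for the calls: active = B-score over 3 SD under the library average, and starting fluorescence ratio not unusually high; inactive = the rest.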 This excerpt belongs to a sample that is enriched for actives.

The compounds below were run against High affinity choline transporter 1 (Homo sapiens) (UniProt Q9GZV3) (assay: inhibits the human high affinity choline transporter (AID 488975;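 for B-score: choline stimulus applied at its EC90 after an EC20 pre-addition; B-score computed on integrated fluorescence ratio after choline addition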)). Details: CHT-expressing cells, membrane potential dye, choline response, at 10 µM; hits give low values.
High affinity choline transporter 1 (Homo sapiens), sequence (Q9GZV3 whole entry, looked up): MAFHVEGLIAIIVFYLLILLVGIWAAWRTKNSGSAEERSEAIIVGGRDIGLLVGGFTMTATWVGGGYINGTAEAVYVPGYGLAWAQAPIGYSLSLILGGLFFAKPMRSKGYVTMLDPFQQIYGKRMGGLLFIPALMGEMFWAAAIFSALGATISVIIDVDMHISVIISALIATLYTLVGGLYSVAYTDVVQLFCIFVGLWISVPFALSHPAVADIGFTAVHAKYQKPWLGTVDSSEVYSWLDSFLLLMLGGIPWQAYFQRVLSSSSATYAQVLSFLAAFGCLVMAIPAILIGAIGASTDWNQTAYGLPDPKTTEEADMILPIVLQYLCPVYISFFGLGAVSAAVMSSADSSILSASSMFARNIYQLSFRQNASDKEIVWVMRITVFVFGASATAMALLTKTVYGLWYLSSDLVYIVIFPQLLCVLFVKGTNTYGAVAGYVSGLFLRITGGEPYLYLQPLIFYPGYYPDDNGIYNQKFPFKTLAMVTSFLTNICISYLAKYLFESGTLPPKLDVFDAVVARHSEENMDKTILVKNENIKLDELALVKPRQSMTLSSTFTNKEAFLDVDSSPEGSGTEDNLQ

Compound	B-score
Cc1ccc(S(=O)(=O)NCCC(=O)NC2CCN(Cc3ccccc3)CC2)cc1	inactive
COc1ccc(N2CCN(S(=O)(=O)c3cc4c5c(c3)C(C)C(=O)N5CCC4)CC2)cc1 (centres undefined)	inactive
CCOc1ccc(CCNC(=O)COC(=O)c2c(OC)cccc2OC)cc1OCC	inactive
COc1ccc(-c2cc(C(=O)N/N=C/c3cccnc3)c3ccccc3n2)c(OC)c1	inactive
O=S(=O)(Cc1cc(Sc2ccccc2)nc(-c2ccccc2)n1)c1ccccc1	inactive
COc1ccc(NS(=O)(=O)c2ccc(C)c(C(=O)N(C)Cc3ccc(OC)cc3OC)c2)cc1	inactive
CSc1nnc(NC(=O)c2nc(S(=O)(=O)Cc3ccc(C)cc3)ncc2Cl)s1	inactive
CCN1C(=O)[C@H]2[C@@H](c3ccc(-c4ccc(F)cc4)cc3)N[C@@](Cc3ccccc3)(C(=O)OC)[C@H]2C1=O	inactive
COc1ccc(/C=C2\SC(=S)N(CC(=O)NNC(=O)c3ccncc3)C2=O)cc1	inactive
CCN(CC(=O)Nc1cc(Cl)ccc1C)C(=O)CSCc1ccc(C)cc1	inactive
N#CCN(C(=O)COC(=O)C1CC2CCCC(C1)C2=O)c1ccccc1 (centres undefined)	inactive
O=C1/C(=C/c2ccc(F)cc2)SC(=S)N1NS(=O)(=O)c1ccccc1	-6.62 (active)
CCN(C(=O)CSc1ncnc2c1cnn2-c1ccccc1)C1CCS(=O)(=O)C1 (centres undefined)	inactive
Cc1cc(Nc2ccc(Br)cc2)nc2ccccc12	inactive
Cc1c(C(=O)OC(C)C)sc(NC(=O)c2cccnc2)c1C#N	-5.25 (active)
COC(=O)c1ccccc1NC(=O)CSc1nc2c(c(=O)[nH]1)CCC2	inactive
COc1ccc2c(c1)O/C(=C\c1ccccc1O)C2=O	inactive
COCCNC(=O)c1ccc(-n2c(SCc3cccnc3)nc3ccccc3c2=O)cc1	inactive
CC(=O)c1ccc(Oc2cc(C)nc(-n3nc(C)cc3C)n2)cc1	-5.97 (active)
COCCCNC(=O)CN1C(=O)CSc2ccc(S(=O)(=O)N3CCOCC3)cc21	inactive
O=C1Nc2ccccc2C12Nc1ccccc1S2 (centres undefined)	inactive
Nc1nnc(SCn2nnc3ccccc3c2=O)s1	inactive

Compound	B-score
Cc1ccc(C)c(OCCC(=O)OCC(=O)NC(=O)NCc2ccccc2)c1	inactive
CCC1CCCCN1CCCNC(=O)C1CCC(Cn2c(=O)[nH]c3ccccc3c2=O)CC1 (centres undefined)	inactive
COc1cccc(CC2(CO)CCCN(Cc3ccc(OC(F)F)cc3)C2)c1 (centres undefined)	inactive
Cc1ccc(C)c(-c2nnc(NC(=O)CS(=O)(=O)c3ccccc3)o2)c1	inactive
CCC1CCCCN1CCCNC(=O)Cn1nc(-c2ccccc2)ccc1=O (centres undefined)	inactive
CCN(Cc1ccccc1)S(=O)(=O)c1cc(C(=O)O)ccc1OC	-5.82 (active)
CCNC(=O)CC1C(=O)N(c2ccc(F)cc2)C(=O)N1Cc1cccs1 (centres undefined)	inactive
CCCNC(=O)CCn1cc(-c2ccc(OC)cc2)nc1CCN	inactive
O=C(c1cc(-c2ccco2)nc2ccccc12)N(Cc1nnc(-c2ccc(Cl)cc2)o1)C1CC1	inactive
COc1ccc(-n2nnnc2CNC(=O)c2ccc3ccccc3c2)cc1	-5.47 (active)
CCOC(=O)c1ccc(NC(=O)c2cccnc2)cc1	inactive
O=C(CCCCO)c1ccc(O)c(Cl)c1	inactive
O=C(OCCOCn1cc(Br)c(=O)[nH]c1=O)c1ccccc1	inactive
O=C(Nc1ncccc1O)c1ccc(C(=O)c2ccccc2)cc1	inactive
O=C(NNC(=O)c1ccc(Cl)cc1Cl)c1cccs1	inactive
Cc1cc(OCC(=O)N(C)c2c(N)n(Cc3ccccc3)c(=O)[nH]c2=O)c(C(C)C)cc1Cl	inactive
CCCNC(=O)c1ccc(N2CCC3(CC2)CC(c2cccc(Br)c2)=NO3)c(NC(=O)c2ccco2)c1	inactive
C/C(=N\Nc1nc2ccccc2[nH]1)c1cccs1	-6.15 (active)
COC(=O)[C@@]12CCCN1[C@H](c1ccc(-c3ccc(F)cc3)c(OC)c1)[C@H]1C(=O)N(C)C(=O)[C@H]12	inactive
COc1ccc(/C=C2\SC(=S)N(CCC(=O)Nc3ccccn3)C2=O)cc1OC	inactive
CCn1c(=O)cc(O)c2ccccc21	inactive
Cn1c(=N)n(CC(O)c2cccs2)c2ccccc21 (centres undefined)	inactive

Compound	B-score
Cc1[nH]c2ccccc2c1C(=O)CN1CC(C)CC(C)C1 (centres undefined)	inactive
CCCn1c(C)cc(/C=C(\C#N)C(=O)OCC(=O)N(C)c2c(N)n(Cc3ccccc3)c(=O)[nH]c2=O)c1C	inactive
CNC(=O)NC(=O)C(C)N1CCN(C/C=C/c2ccccc2)CC1 (centres undefined)	-6.91 (active)
CC(=O)Nc1nc2c(s1)C(=O)NCC(C)(C)C2	-5.07 (active)
COCCOC1CCN(C(=O)c2ccc(OC)c(OC3CCN(C(C)C)CC3)c2)CC1	inactive
O=C(Cn1ncc2c3ccccc3n(Cc3ccccc3)c2c1=O)NCCCN1CCOCC1	-8.06 (active)
COCCNc1nc(N)c([N+](=O)[O-])c(N2CCCCCC2)n1	inactive
COc1ccc(Cl)cc1NC(=O)CN(C)C(=O)c1cc(-c2cccs2)nn1-c1ccccc1	inactive
O=C(NCc1ccccn1)Nc1ccc(F)cc1	inactive
Cc1oc2c(F)c(F)c(F)c(F)c2c1S(=O)(=O)Nc1cccc(C(F)(F)F)c1	-5.14 (active)
Cc1onc(-c2ccccc2Cl)c1C(=O)N(Cc1ccc(N(C)C)cc1)C(C)C	inactive
CCN1C(=O)[C@@H]2[C@@H](c3ccc(-c4ccc(OC)cc4)c(OC)c3)N3CCC[C@@]3(C(=O)OC)[C@@H]2C1=O	inactive
Cc1ccc(C(=O)N/C(=C/C=C/c2ccccc2)C(=O)NCc2ccco2)cc1	-7.21 (active)
COc1ccc(C(=O)NNC(=S)NC(=O)c2ccccc2)cc1	-5.26 (active)
COc1ccc(NS(=O)(=O)c2ccc(C)c(C(=O)NCC(c3cccs3)N3CCOCC3)c2)cc1 (centres undefined)	inactive
CCOc1cc(C(=O)Nc2ccc(S(=O)(=O)Nc3cnc4ccccc4n3)cc2)cc(OCC)c1OCC	inactive
CC1=NNC(=O)C1Cc1c(Cl)cccc1Cl (centres undefined)	inactive
CCOC(=O)N1CCN(C(=O)c2ccccc2SCC(=O)NCC2CCCCC2)CC1	inactive
COc1ccc(C(=O)Nc2ccc(CN3CCOCC3)cc2)cc1	inactive
Cc1ccc(S(=O)(=O)N2CCN(C(=O)Cc3sc(C)nc3-c3ccc(F)cc3)CC2)c(C)c1	inactive
